# Compounds without any hit were thinned out: in the full panel of roughly 83,000, 20% have a hit.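 Cells were grown in 96-well plates and exposed to the test compound at a single concentration for 48 hours; results are reported as percent growth, with values below 10 considered active.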 Values without a mark were called inactive. The source made the active and inactive calls.
# System: SK-OV-3 ovarian
# Assay: NCI-60 one-dose screen, 48 h (100 = growth as untreated, 0 = no growth, -100 = all killed)
# Details: 10 µM unless noted
# Protocol: Growth inhibition of the SK-OV-3 human tumor cell line is measured as a screen for anti-cancer activity. Cells are grown in 96 well plates and exposed to the test compound for 48 hours. Compounds are tested at a single concentration, which is 10^-5 M for most compounds. The reported endpoint is percent growth (GI% or GIPRCNT), where numbers from 0 - 100% represent growth inhibition, and numbers from -100% - 0 represent cell death. For example, a value of 40 represents 60% growth inhibition. A value of 0 means no net growth occurred over the course of the experiment. A value of -40 indicates 40% of cells at the beginning of the experiment died by the end of the experiment. A value of -100 means all cells are dead at the end of the experiment.
# NCI-60 Human Tumor Cell Lines Screen was performed using the standard one-dose NCI protocol, which is described in more detail at https://dtp.cancer.gov/discovery_development/nci-60/default.htm.
# Compounds with GIPRCNT values below 10 were considered active. Activity score was based on GIPRCNT using the following formula: […]
# Score is 0 for GIPRCNT values of 100 or above, 50 for GIPRCNT values of 0, and 100 for GIPRCNT values of -100.
row,SMILES,growth
1,CCOc1c(Cl)cc(CNC(C)C(O)c2ccccc2)cc1OC (stereo not given),86.3%
2,CCOc1ccc(C(O)CN(C)Cc2ccccc2)cc1Cl (stereo not given),109%
3,n1nc(-c2nonc2-c2nn[nH]n2)n[nH]1,115%
4,OC1(c2ccc(Cl)cc2Cl)c2ccccc2C2=NCCN21 (stereo not given),89.5%
5,CC(=O)C1C(=O)N(C)C(=O)N(C)C1=O,115%
6,C/C1=C/C(=O)O[C@@H]2C[C@@H](CC[C@H](C)/C=C\C=C\CC1)O[C@@](OCCc1ccccc1)([C@@H]1CSC(=O)N1)C2,-32.3% (active)
7,O=C(O)c1[nH]c(=O)[nH]c(=O)c1F,112%
8,O=S(=O)(F)c1ncnc2nc[nH]c12,94.7%
9,CCC(C)[C@H]1O[C@]2(C=C[C@@H]1C)C[C@@H]1C[C@@H](C/C=C(\C)[C@@H](OC3C[C@H](OC)C(O[C@H]4C[C@H](OC)[C@@H](O)[C@H](C)O4)[C@H](C)O3)[C@@H](C)/C=C/C=C3\CO[C@@H]4[C@H](O)C(C)=C[C@@H](C(=O)O1)[C@]34O)O2 (stereo not given in full),12.6%
10,CNC(=O)Oc1cccc(OC)c1,118%
11,CCOC(=O)Nc1cc(Cl)c([N+](=O)[O-])c(NC(=O)OCC)n1,103%
12,CC[C@@]1(C2O[C@@H](C3O[C@@](O)(CC)[C@H](C)C[C@@H]3C)C[C@@H]2C)CC[C@H]([C@]2(C)CCC3(C[C@H](O)[C@@H](C)[C@@H]([C@H](C)[C@@H](OC)[C@H](C)C(=O)O)O3)O2)O1 (stereo not given in full),23%
13,COC1=CC(=O)OC(CCc2ccc3c(c2)OCO3)C1 (stereo not given),112%
14,Nc1nc(N)c(-c2ccc(Cl)c(Cl)c2)c(/C=C/c2ccc(S(=O)(=O)F)cc2)n1,97.2%
15,COc1ccc(C2=NN(c3ccccc3)C(c3sc(N(CCCl)CCCl)nc3Cl)C2)cc1 (stereo not given),75.9%
16,C[C@]12CC[C@H]3[C@@H](C[C@@H]4N=C(c5ccc(O)cc5)S[C@@]45C[C@H](O)CC[C@]35C)[C@@H]1CC[C@@H]2O,38.6%
17,ClCCN(CCCl)c1ccc(/C=C\c2ccnc3ccccc23)cc1,101%
18,O=C1NC2(CCNCC2)Nc2ccccc21,103%
19,CC(=O)O[C@H]1CC[C@H]2[C@@H]3CC[C@H]4CC=C(C)C[C@]4(C)[C@H]3CC[C@]12C,102%
20,CCCCCCCCCCOc1ccc(C(=O)Oc2ccc(CSP3(=O)OCC4OC(n5ccc(=O)[nH]c5=O)C(F)C4OP(=O)(O)OCC4OC(n5cnc6c(N)ncnc65)C(F)C4O3)cc2)cc1 (stereo not given),97.8%

row,SMILES,growth
1,CC(=O)[O][Hg][c]1nc2c(c(=O)n(C)c(=O)n2C)n1C,115%
2,CC1(C)N=C(N)N=C(N)N1c1ccc(CCCCc2ccc(S(=O)(=O)F)cc2)cc1,69.1%
3,CC[C@@H](C)/C=C(C)/C=C/C(=O)c1c(O)c(-c2ccc(O)cc2)cn(O)c1=O,17.8%
4,CCC1([N+](=O)[O-])COP(=O)(NCc2cccnc2)OC1 (stereo not given),94.4%
5,C1CN1c1nc(N2CC2)nc(N2CC2)n1,38.1%
6,CCN(CC)c1ccc(C=C2C(=O)NC(=S)NC2=O)cc1,94.1%
7,O=[N+]([O-])c1cc([N+](=O)[O-])c(Cl)c(Cl)c1Cl,101%
8,Cc1cc(CCl)c(C)cc1CCl,73.9%
9,S=P(NC1CCCCC1)(N1CC1)N1CC1,131%
10,CC(C)(C)[Si](C)(C)OC1[C@@H](O[Si](C)(C)C(C)(C)C)[C@@H](CNC(=O)NC(=O)CF)O[C@H]1n1cnc2c(NC(=O)Nc3ccccc3)ncnc21 (stereo not given in full),89.3%
11,O=[N+]([O-])c1ccccc1N1CCNCC1,96%
12,CNC(=O)Oc1cc(C(C)C)ccc1Sc1ccc(C(C)C)cc1OC(=O)NC,80.1%
13,C=CC(=O)NC(O)C(Cl)(Cl)Cl (stereo not given),98.2%
14,CC(C)N=C(NC(C)C)N1CC1,115%
15,C=CC(O)CN1CC1CC (stereo not given),107%
16,O=[N+]([O-])c1ccc2cnn(CSP(=S)(c3ccccc3)c3ccccc3)c2c1,90.1%
17,Cc1cc(NC(=O)NCCOc2ccc(N3C(N)=NC(N)=NC3(C)C)cc2Cl)ccc1S(=O)(=O)F,55.4%
18,NC(=O)NC(=O)CI,111%
19,Cc1cc(NC(=O)/C=C/c2ccc([N+](=O)[O-])cc2)ccc1S(=O)(=O)F,99.9%
20,N#[N+]c1nc2nc(N)[nH]c(=O)c2[nH]1,94.2%
